# Measured values: PubChem BioAssay (NCATS)
# “And” between values parts separate entries of the source, which are not always exact repeats. Equal entries are not always repeated. Records with an inconclusive call do not appear. A call without a number means that no potency is given here. Some compounds were tested as several samples or in several runs, with calls that do not always agree. The source made the active and inactive calls. Unless noted, calls follow the shape of the dose curve; as a rule, active = well fitted curve in the direction sought with a large enough effect; inconclusive = small, poorly fitted or top-dose-only effect, or another doubt; inactive = no such curve, though single readings can be large; an effect the other way counts as inactive or inconclusive.
# Assays:
# [1] = target: Guanine nucleotide-binding protein G(i) subunit alpha-1 (Homo sapiens) (UniProt P63096); assay: qHTS Assay for Inhibitors of RGS12 GoLoco Motif Activity (Green Fluorophore) (AID 879);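 also: negative values mean loss of peptide binding seen as reduced polarization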
# Guanine nucleotide-binding protein G(i) subunit alpha-1 (Homo sapiens), sequence (P63096 whole entry, looked up): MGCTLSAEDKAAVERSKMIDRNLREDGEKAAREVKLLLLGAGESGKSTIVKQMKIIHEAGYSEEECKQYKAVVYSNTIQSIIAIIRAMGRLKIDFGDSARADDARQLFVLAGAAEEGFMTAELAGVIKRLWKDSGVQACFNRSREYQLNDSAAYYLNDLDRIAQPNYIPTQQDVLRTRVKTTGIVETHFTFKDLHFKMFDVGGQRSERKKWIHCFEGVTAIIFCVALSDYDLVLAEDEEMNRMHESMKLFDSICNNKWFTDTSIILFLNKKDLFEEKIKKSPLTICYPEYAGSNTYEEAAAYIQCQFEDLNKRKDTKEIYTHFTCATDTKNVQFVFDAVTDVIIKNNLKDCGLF
# Procedure, shortened: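 A drop in FITC polarization marked displacement of the FITC-tagged RGS12 GoLoco peptide (10 nM) from Gαi1 (50 nM). Compounds were incubated 10 min at room temperature in Tris pH 7.5 buffer containing 150 mM NaCl, 0.1 mM GDP and 0.05% NP40; unlabeled peptide titration served as control.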
# [2] = target: Cytochrome P450 3A4 (Homo sapiens) (UniProt P08684); assay: qHTS Assay for Inhibitors and Substrates of Cytochrome P450 3A4 (AID 884); also: nearly all actives have a fitted effect of over 50% in size; also: potency is read from the fitted curve at half-maximal effect
# Cytochrome P450 3A4 (Homo sapiens), sequence (P08684 whole entry, looked up): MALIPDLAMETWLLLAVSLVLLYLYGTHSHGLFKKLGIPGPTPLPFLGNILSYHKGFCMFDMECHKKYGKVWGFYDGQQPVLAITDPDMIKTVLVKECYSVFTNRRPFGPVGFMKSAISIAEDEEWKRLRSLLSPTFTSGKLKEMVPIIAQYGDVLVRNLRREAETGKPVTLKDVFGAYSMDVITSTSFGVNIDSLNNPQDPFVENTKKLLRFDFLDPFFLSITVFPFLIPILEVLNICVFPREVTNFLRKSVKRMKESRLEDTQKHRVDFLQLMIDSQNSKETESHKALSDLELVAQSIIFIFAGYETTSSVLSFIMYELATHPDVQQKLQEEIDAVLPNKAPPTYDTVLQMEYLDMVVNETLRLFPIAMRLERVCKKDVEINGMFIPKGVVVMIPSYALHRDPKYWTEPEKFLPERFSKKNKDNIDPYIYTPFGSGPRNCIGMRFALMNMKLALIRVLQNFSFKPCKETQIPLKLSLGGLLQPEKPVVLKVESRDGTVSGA
# Procedure, shortened: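 Luminescent readout of luciferin produced by CYP3A4 (20 nM) dealkylation of Luciferin-PPXE, 25 uM (its KM). NADPH-driven reaction ran 60 min at RT after 10 min compound preincubation; data scaled to 57 uM ketoconazole as 100% inhibition.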
# [3] = target: Cytochrome P450 3A4 (Homo sapiens) (UniProt P08684); assay: qHTS Assay for Activators of Cytochrome P450 3A4 (AID 885); also: nearly all actives have a fitted effect of over 65% in size; also: potency is read from the fitted curve at half-maximal effect
# Procedure, shortened: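 Using 20nM recombinant human CYP3A4 in potassium phosphate (200mM), substrate Luciferin-PPXE at 25uM, luminescent luciferin detection followed a 60-min RT NADPH reaction; data scaled to 57 uM ketoconazole.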
# [4] = target: Cytochrome P450 2D6 (Homo sapiens) (UniProt P10635); assay: qHTS Assay for Inhibitors and Substrates of Cytochrome P450 2D6 (AID 891); also: nearly all actives have a fitted effect of over 60% in size; also: potency is read from the fitted curve at half-maximal effect
# Cytochrome P450 2D6 (Homo sapiens), sequence (P10635 whole entry, looked up): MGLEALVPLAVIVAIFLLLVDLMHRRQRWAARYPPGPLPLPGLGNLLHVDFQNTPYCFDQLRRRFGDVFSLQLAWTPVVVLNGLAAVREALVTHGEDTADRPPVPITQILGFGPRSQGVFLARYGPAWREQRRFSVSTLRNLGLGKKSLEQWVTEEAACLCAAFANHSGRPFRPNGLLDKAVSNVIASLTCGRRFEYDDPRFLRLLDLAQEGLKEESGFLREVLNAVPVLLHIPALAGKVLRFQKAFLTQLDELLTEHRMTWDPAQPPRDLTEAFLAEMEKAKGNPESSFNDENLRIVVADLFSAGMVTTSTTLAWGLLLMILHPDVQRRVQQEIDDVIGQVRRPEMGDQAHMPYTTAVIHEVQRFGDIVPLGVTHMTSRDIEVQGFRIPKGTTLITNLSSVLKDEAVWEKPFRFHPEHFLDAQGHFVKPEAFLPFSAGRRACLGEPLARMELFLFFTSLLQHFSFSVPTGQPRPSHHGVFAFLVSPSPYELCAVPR
# Procedure, shortened: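 Luminescent read-out of luciferin formed by 5 nM human CYP2D6 demethylating 30 uM Luciferin-ME EGE (Km level) over 60 min at room temperature after NADPH regeneration addition. Data normalized to full inhibition by 1.43 uM quinidine.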
# [5] = qHTS Assay for Identification of Small Molecule Agonists for Thrombopoietin (TPO) Signaling Pathway (AID 917); also: potency is read from the fitted curve at half-maximal effect
# Procedure, shortened: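 Stimulation at the TPO EC50 (26 pM final) was used to detect activators. Ba/F3 mouse cells bearing human TPO receptor and a luciferase reporter under the Glycoprotein IIb promoter were exposed to compounds for 24 hrs at 37 C.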
# [6] = target: Muscarinic acetylcholine receptor M1 (Rattus norvegicus) (UniProt P08482); assay: qHTS Assay for Antagonists of Acetylcholine Muscarinic M1 Receptor: Kinetic Measurement of Intracellular Calcium Response (AID 943); also: nearly all actives have a fitted effect of over 75% in size; also: potency is read from the fitted curve at half-maximal effect
# Muscarinic acetylcholine receptor M1 (Rattus norvegicus), sequence (P08482 whole entry, looked up): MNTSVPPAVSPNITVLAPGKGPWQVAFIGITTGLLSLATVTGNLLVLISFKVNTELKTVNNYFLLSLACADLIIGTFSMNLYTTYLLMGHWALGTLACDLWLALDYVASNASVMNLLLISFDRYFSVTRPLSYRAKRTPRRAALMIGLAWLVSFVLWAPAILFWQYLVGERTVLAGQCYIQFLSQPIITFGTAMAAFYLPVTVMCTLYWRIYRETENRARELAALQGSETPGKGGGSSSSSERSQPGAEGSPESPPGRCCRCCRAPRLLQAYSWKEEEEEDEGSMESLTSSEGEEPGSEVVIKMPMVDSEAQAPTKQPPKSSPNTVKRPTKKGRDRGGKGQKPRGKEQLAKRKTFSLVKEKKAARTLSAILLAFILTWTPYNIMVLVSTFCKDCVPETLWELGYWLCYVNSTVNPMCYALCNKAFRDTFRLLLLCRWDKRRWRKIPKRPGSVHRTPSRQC
# Procedure, shortened: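 Antagonism is measured as inhibition of the carbachol-evoked calcium rise in CHO cells transfected with rat M1. Cells are dye-loaded, exposed to compound for 10 min, then stimulated with 100 nM carbachol (EC80).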
# [7] = target: Muscarinic acetylcholine receptor M1 (Rattus norvegicus) (UniProt P08482); assay: qHTS Assay for Antagonists of Acetylcholine Muscarinic M1 Receptor: Measurement of IP-One Response (AID 944); also: nearly all actives have a fitted effect of over 75% in size; also: potency is read from the fitted curve at half-maximal effect
# Procedure, shortened: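 Antagonist mode with rat M1 receptor transfected into CHO cells. Compound is added first for 10 min, carbachol at its EC80 follows for 30 min, and lysis reagents then allow TR-FRET detection of accumulated IP1.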
# [8] = target: Pyruvate kinase (Leishmania mexicana) (UniProt Q27686); assay: qHTS Validation Assay for Inhibitors of Leishmania Mexicana Pyruvate Kinase (AID 945)
# Pyruvate kinase (Leishmania mexicana), sequence (Q27686 2-499 E452W): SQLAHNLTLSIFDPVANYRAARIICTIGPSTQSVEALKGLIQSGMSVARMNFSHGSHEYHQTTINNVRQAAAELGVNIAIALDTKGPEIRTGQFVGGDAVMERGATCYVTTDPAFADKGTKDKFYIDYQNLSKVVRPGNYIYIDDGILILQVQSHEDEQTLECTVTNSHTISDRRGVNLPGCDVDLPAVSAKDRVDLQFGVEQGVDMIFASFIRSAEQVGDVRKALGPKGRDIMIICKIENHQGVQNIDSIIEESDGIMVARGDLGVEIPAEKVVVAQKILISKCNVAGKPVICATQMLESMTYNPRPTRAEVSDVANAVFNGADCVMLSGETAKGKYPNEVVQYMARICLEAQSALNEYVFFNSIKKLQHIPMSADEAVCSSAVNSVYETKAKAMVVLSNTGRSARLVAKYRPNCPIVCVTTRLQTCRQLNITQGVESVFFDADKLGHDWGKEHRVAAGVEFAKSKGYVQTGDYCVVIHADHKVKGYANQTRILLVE
# Procedure, shortened: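 Luminescent ATP detection (PKLight) after a 1 h room-temperature reaction of 0.2 nM LmPYK E451W mutant with 0.5 mM PEP and 0.1 mM ADP at pH 7.2. Activity is normalized to DMSO-only control wells.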
# [9] = qHTS Assay for Identification of Small Molecule Antagonists for NFkB Signaling Pathway (AID 895; active = well fitted inhibition curve with a large enough effect in the signal ratio, with a control signal flat, not every such curve was filed as active; the % refers to the signal ratio)
# Procedure, shortened: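 Beta-lactamase reporter read-out (460 and 530 nm emission ratio, 405 nm excitation, 2 hrs substrate loading RT) after 5 hr stimulation with 10 pM TNF alpha in compound-treated NFkB-bla ME-180 cells in low-serum medium.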
# [10] = target: Cytochrome P450 2C19 (Homo sapiens) (UniProt P33261); assay: qHTS Assay for Inhibitors and Substrates of Cytochrome P450 2C19 (AID 899); also: nearly all actives have a fitted effect of over 60% in size; also: potency is read from the fitted curve at half-maximal effect
# Cytochrome P450 2C19 (Homo sapiens), sequence (P33261 whole entry, looked up): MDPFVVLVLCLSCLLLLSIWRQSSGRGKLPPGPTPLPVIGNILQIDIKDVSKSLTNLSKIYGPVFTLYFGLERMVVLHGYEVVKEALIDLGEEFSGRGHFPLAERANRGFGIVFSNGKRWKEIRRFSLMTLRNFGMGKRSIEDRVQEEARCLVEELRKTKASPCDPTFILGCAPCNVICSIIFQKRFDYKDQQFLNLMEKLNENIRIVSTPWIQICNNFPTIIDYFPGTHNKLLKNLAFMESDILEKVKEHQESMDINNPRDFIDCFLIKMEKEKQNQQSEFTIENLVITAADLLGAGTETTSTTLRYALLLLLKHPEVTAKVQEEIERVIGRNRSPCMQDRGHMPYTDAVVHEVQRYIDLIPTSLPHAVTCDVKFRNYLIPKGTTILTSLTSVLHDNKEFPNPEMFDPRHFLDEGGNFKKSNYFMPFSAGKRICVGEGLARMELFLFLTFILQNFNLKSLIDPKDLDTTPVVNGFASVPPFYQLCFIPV
# Procedure, shortened: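 Luminescence readout of luciferin formed from 10uM Luciferin-H EGE (KM level) by 5 nM CYP2C19 in 50mM KPO4. 60 min NADPH-driven reaction at 37C after 10 min compound preincubation; data scaled to 57uM ketoconazole inhibition.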
# [11] = target: Cytochrome P450 2C9 (Homo sapiens) (UniProt P11712); assay: qHTS Assay for Inhibitors and Substrates of Cytochrome P450 2C9 (AID 883); also: nearly all actives have a fitted effect of over 60% in size; also: potency is read from the fitted curve at half-maximal effect
# Cytochrome P450 2C9 (Homo sapiens), sequence (P11712 whole entry, looked up): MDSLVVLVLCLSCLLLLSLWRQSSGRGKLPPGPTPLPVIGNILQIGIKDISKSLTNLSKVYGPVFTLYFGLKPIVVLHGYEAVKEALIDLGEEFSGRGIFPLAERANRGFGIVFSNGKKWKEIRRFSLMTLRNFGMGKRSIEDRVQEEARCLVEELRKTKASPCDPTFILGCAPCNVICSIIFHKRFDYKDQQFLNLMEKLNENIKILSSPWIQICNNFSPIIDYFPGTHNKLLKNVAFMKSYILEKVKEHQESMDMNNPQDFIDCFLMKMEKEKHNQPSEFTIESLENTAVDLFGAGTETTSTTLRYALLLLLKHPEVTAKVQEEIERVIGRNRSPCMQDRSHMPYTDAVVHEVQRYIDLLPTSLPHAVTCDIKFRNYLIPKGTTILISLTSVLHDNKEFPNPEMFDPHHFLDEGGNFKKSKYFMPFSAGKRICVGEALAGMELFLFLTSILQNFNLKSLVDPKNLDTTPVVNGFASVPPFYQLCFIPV
# Procedure, shortened: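 Luminescent read-out of deoxyluciferin hydroxylation, normalized to 57uM sulphaphenazole (AC100). Reaction: 10nM enzyme, 100uM Luciferin-H (equal to KM), 25mM KPO4, 10 min compound preincubation, then 60 min with NADPH regeneration, both at 37C.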
# [12] = qHTS Assay for Identification of Small Molecule Agonists for NFkB Signaling Pathway (AID 928; calls by dose curve); conditions: NFkB beta-lactamase reporter cells, blue/green ratio
# Procedure, shortened: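 Activators were sought with TNF alpha co-added at 10 pM final (its EC50) to beta-lactamase reporter cells. Cells were plated in OPTI MEM with 0.5% FBS and exposed for 5 hrs at 37 C. The FRET substrate ratio was read at 460 and 530 nm.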
# [13] = qHTS Assay for Identification of Small Molecule Antagonists for Thrombopoietin (TPO) Signaling Pathway (AID 918); conditions: TPO-dependent cell signaling reporter, antagonist mode; also: potency is read from the fitted curve at half-maximal effect; nearly all actives have a fitted effect of over 60% in size
# Procedure, shortened: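 Inhibitors of TPO signaling are sought by stimulating IL-3-starved murine Ba/F3 cells (human TPO receptor, Glycoprotein IIb-driven luciferase) with TPO at its EC50 of 26 pM alongside compound. After 24 hrs at 37 C, reporter luminescence is measured.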
# [14] = Confirmation and Secondary Assay for Modulators of Hemoglobin Beta Chain Splicing at IVS2 654 locus (AID 910);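 also: HeLa cells stably carrying EGFP split by mutant beta-globin IVS2-654 intron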
# Procedure, shortened: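 Readout: per-well total peak green fluorescence (488 nm ex, 500–520 nm em) from objects 5–250 µm, reflecting correct splicing of an EGFP-654 reporter. Compounds were applied for 2 days at 37 °C to overnight-plated HeLa EGFP-654 cells; controls were DMSO and 500 nM IVS2-654 PNA.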
# [15] = Confirmation and Secondary Assay for Modulators of Hemoglobin Beta Chain Splicing at IVS2 705 locus (AID 930);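 also: HeLa cells stably expressing the EGFP-705 splicing reporter; GFP fluorescence per well restored by corrected splicing of the IVS2-705 intron in EGFP; series mostly up to about 46 µM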
# Procedure, shortened: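 Read-out: total peak GFP fluorescence per well (488 nm excitation, 500-520 nm emission) by laser-scanning cytometry. Cells: HeLa EGFP-705 splicing reporter, 2 days compound exposure in Optimem/2% FCS.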
compound,measurement,setting,value
O=c1[nH]c2ccccc2n1CCCN1CCN(C(c2ccccc2)c2ccccc2)CC1,outcome,[1],inactive
same,Potency,[2],inactive
same,Potency,[3],15.8 µM (active)
same,Potency,[4],0.794 µM (active)
same,Potency,[5],inactive
same,Potency,[6],5.01 µM (active)
same,Potency,[7],15.8 µM (active)
same,Potency,[8],inactive
Cc1cc(NC(=O)Nc2ccc3c(ccn3C)c2)sn1,outcome,[1],inactive
same,Potency,[3],inactive
same,Potency,[9],inactive
same,Potency,[10],inactive and 3.16 µM (active)
same,Potency,[5],1.58 µM (active)
same,Potency,[6],inactive
O=C(c1cc(O)c(O)c([N+](=O)[O-])c1)c1ccccc1F,outcome,[1],inactive
same,Potency,[11],1.26 µM (active)
same,Potency,[3],inactive
same,Potency,[5],inactive
same,Potency,[6],inactive
same,Potency,[7],inactive
same,Potency,[8],inactive
COc1cc2c(CCNC(C)=O)c[nH]c2cc1Cl,outcome,[1],inactive
same,Potency,[3],inactive
same,Potency,[10],inactive and 5.01 µM (active)
same,Potency,[12],3.16 µM (active)
same,Potency,[8],inactive
C=C[C@H]1CN2CC[C@@H]1C[C@@H]2[C@@H](O)c1ccnc2ccc(OC)cc12,outcome,[1],inactive
same,outcome,[11],inactive
same,Potency,[9],inactive
same,Potency,[5],inactive
same,Potency,[7],inactive
same,Potency,[8],inactive
CNCC[C@H](Oc1ccc(C(F)(F)F)cc1)c1ccccc1,outcome,[1],inactive
same,outcome,[11],inactive
same,Potency,[8],inactive
N#C/C(=C\c1ccc(O)c(O)c1)C(=O)c1ccc(O)c(O)c1,outcome,[1],inactive
same,Potency,[3],inactive
same,Potency,[9],inactive
same,Potency,[6],inactive
same,Potency,[8],inactive
N#C/C(=C\c1c[nH]c2ccccc12)C(=O)c1ccc(O)c(O)c1,outcome,[1],inactive
same,Potency,[2],7.94 µM (active)
same,Potency,[3],inactive
same,Potency,[6],inactive
same,Potency,[7],inactive
same,Potency,[8],inactive
N[C@H](CCCP(=O)(O)O)C(=O)O,outcome,[1],inactive
same,Potency,[11],inactive
same,Potency,[4],inactive
same,Potency,[10],inactive
same,Potency,[5],inactive
same,Potency,[6],inactive
same,Potency,[8],inactive
CCCN(CC1CC1)c1nc(C)nc(Nc2c(Cl)cc(Cl)cc2Cl)c1Cl,outcome,[1],inactive
same,Potency,[3],inactive
same,Potency,[4],inactive and 1.58 µM (active)
same,Potency,[5],inactive
same,Potency,[6],inactive
same,Potency,[7],inactive
same,Potency,[8],inactive
CCCn1c(=O)c2[nH]c(-c3ccc(OCC(=O)NCCN)cc3)nc2n(CCC)c1=O,outcome,[1],inactive
same,Potency,[2],2.51 µM (active)
same,Potency,[3],inactive
same,Potency,[5],inactive
same,Potency,[8],inactive
O=C1C(SCCO)=C(SCCO)C(=O)c2ccccc21,outcome,[1],inactive
same,Potency,[11],12.6 µM (active) and 5.01 µM (active)
same,Potency,[3],inactive
same,Potency,[4],7.94 µM (active)
same,Potency,[10],501 nM (active) and 79.4 nM (active)
same,Potency,[13],1.26 µM (active)
same,Potency,[6],inactive
same,Potency,[7],10 µM (active)
same,Potency,[8],inactive
CN1[C@@H]2CC[C@H]1CC(OC(c1ccccc1)c1ccccc1)C2 (some centres not stated),Potency,[4],2 µM (active) and 1.26 µM (active)
CC(C)Cc1ccc([C@H](C)C(=O)O)cc1,Potency,[4],inactive
CN(C)C(N)=NCCC[C@H](N)C(=O)O,Potency,[10],inactive
CC(=O)SCC[N+](C)(C)C,Potency,[10],inactive
COC1=C(OC)C(=O)c2ccccc2C1=O,Potency,[13],3.98 µM (active)
NC[C@@H]1O[C@H](C23CC4CC(CC(C4)C2)C3)Cc2c1ccc(O)c2O,Potency,[13],10 µM (active)
Nc1cc(-c2ccncc2)c[nH]c1=O,Potency,[3],inactive
same,Potency,[10],5.01 µM (active)
same,outcome,[14],inactive
same,outcome,[15],inactive
O=C(Nc1ccncc1)c1cc([N+](=O)[O-])ccc1Cl,Potency,[2],1.26 µM (active)
same,Potency,[3],inactive
O=C(/C=C/c1ccc(O)c(O)c1)OCCc1ccccc1,Potency,[3],inactive
same,outcome,[14],inactive
same,outcome,[15],inactive
O=C(OCc1ccccc1)c1ccccc1,Potency,[2],inactive
same,outcome,[14],inactive
same,outcome,[15],inactive
Nc1ccc(C(=O)O)c(O)c1,outcome,[14],inactive
same,outcome,[15],inactive
Clc1ccccc1-c1nc(-c2ccncc2)no1,"activity change, positive = activation",[3],-40.1% [at 11.4 µM] (inactive)
same,Potency,[10],0.0631 µM (active)
O=C1NC(O)=NC1(c1ccccc1)c1ccccc1,outcome,[1],inactive
same,Potency,[5],inactive
same,Potency,[8],inactive
CN1C2CCC1CC(OC(=O)C(O)c1ccccc1)C2 (configuration not stated),outcome,[14],inactive
same,outcome,[15],inactive
Cc1c(Nc2ncccc2C(=O)O)cccc1C(F)(F)F,Potency,[2],inactive
same,outcome,[14],inactive
same,outcome,[15],inactive
CCC1C(=O)OCC1Cc1cncn1C (configuration not stated),Potency,[10],7.94 µM (active)
C=C[C@@H]1CN2CC[C@@H]1C[C@H]2[C@H](O)c1ccnc2ccc(OC)cc12,Potency,[11],inactive
CC(C(=O)O)c1ccc(C(=O)c2cccs2)cc1 (configuration not stated),Potency,[2],inactive
same,outcome,[14],inactive
same,outcome,[15],inactive
CN1CCc2cccc3c2C1Cc1ccc(O)c(O)c1-3 (configuration not stated),outcome,[14],inactive
same,outcome,[15],inactive
CCCCC1C(=O)N(c2ccccc2)N(c2ccc(O)cc2)C1=O (configuration not stated),outcome,[14],inactive
same,outcome,[15],inactive
Oc1c(Br)cc(Br)c2cccnc12,Potency,[2],inactive
same,outcome,[14],inactive
same,outcome,[15],inactive
O=Nc1ccc2oc(=O)ccc2c1,outcome,[1],inactive
same,Potency,[13],5.01 µM (active)
same,Potency,[6],inactive
same,Potency,[7],inactive
same,Potency,[8],inactive
CCCCCCOc1ccccc1C(N)=O,outcome,[14],inactive
same,outcome,[15],inactive
COc1ccccc1N1CCN(CCN(C(=O)c2ccc(I)cc2)c2ccccn2)CC1,Potency,[11],inactive
same,Potency,[4],3.98 µM (active)
COc1cccc(OC)c1OCCNCC1COc2ccccc2O1 (configuration not stated),Potency,[2],3.16 µM (active)
same,Potency,[3],inactive
same,outcome,[14],inactive
same,outcome,[15],inactive
Cc1nc2sccn2c(=O)c1CCN1CCC(=C(c2ccccc2)c2ccc(F)cc2)CC1,Potency,[11],31.6 µM (active)
same,Potency,[2],inactive
same,Potency,[4],7.94 µM (active)
O=c1cc(-c2ccccc2)oc2c(O)c(O)ccc12,Potency,[3],inactive
same,outcome,[14],inactive
same,outcome,[15],inactive
CC(N)C(=O)OC(C)(C)Cc1ccc(Cl)cc1 (configuration not stated),Potency,[3],inactive
same,outcome,[14],inactive
same,outcome,[15],inactive
CC1OC1P(=O)(O)O (configuration not stated),outcome,[14],inactive
same,outcome,[15],inactive
COc1cc(NC(C)CCCN)c2ncccc2c1 (configuration not stated),outcome,[14],inactive
same,outcome,[15],inactive
